Screening data: PubChem BioAssay, National Center for Advancing Translational Sciences (NCATS)
HEK293 tox – kills HEK 293 cells; HEK 293 viability, ATP luminescence (CellTiter-Glo), 48-72 h; Potency, µM (doses to about 115 µM), inactives show top-dose activity change, negative = cytotoxicity, usual class: inhibitors; 94,000 compounds, 6.6% hits; AID 1345083; further: on the % scale 0 is the no-effect control and ±100 the full control effect; nearly all actives have a fitted effect of over 60% in size
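Cells seeded first (HEK 293, 250 cells/well), then compound added by pintool. Incubation ran 48 or 72 hr at 37 degree Celsius. CellTiter-Glo was added and luminescence imaged after 10 min at room temperature.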
3T3 cytotox – cytotoxic compounds in NIH 3T3 cells; Potency, µM (top dose mostly 96.7 µM), for inactives: top-dose activity change, negative = cytotoxicity, actives largely listed as inhibitors; AID 1345082; NIH 3T3 viability, CellTiter-Glo ATP luminescence, 48-72 h; 94,000 compounds, 4.3% hits; further: on the % scale 0 is the no-effect control and ±100 the full control effect; nearly all actives have a fitted effect of over 55% in size
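NIH 3T3 cells at 400 cells/well received 23 nL of compound by pintool and were incubated 48 or 72 h at 37 °C. Viability was read as ATP-coupled CellTiter-Glo luminescence.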
FLuc inh – Photinus pyralis luciferase inhibition | 76,000 compounds, 2.5% hits | Potency, µM (top dose mostly 115 µM), hits mostly inhibitors | P08659 | purified P. pyralis luciferase, luminescence, biochemical; further: on the % scale 0 is the no-effect control and ±100 the full control effect; nearly all actives have a fitted effect of over 65% in size
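FLuc 10nM, D-luciferin 10uM, ATP 10uM, Mg acetate 10mM, Tris acetate pH 7.5, Tween/BSA; cpd qHTS; enzyme added last; CCD luminescence.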
GPT2 inh – blocks human glutamate pyruvate transaminase 2; Q8TD30; Recombinant GPT2, coupled pyruvate oxidase/HRP Amplex Red fluorescence; Potency, µM (doses to about 57.7 µM), without a hit: top-dose activity change, negative = inhibition, usual class: inhibitors; 100,000 compounds, 0.25% hits; further: on the % scale 0 is the no-effect control and ±100 the full control effect; nearly all actives have a fitted effect of over 60% in size
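Inhibition is scored from Amplex Red fluorescence generated when pyruvate oxidase and HRP act on pyruvate released by GPT2. Reactions contain 10ng/uL enzyme, 250uM a-KG and 2mM L-alanine and run 30 min at room temperature.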
hNpr1 antagonist – antagonists of human natriuretic peptide receptor Npr1; 76,000 compounds, 1.6% hits; Potency, µM (doses to about 46.3 µM), for inactives: at the highest dose activity change, negative = inhibition, actives largely listed as inhibitors; AID 1347048; HEK293 hNpr1 GloSensor cGMP, ANP-stimulated luminescence; P16066; calls by dose curve; further: on the % scale 0 is the no-effect control and ±100 the full control effect; nearly all actives have a fitted effect of over 60% in size
Target sequence (P16066 whole entry, looked up): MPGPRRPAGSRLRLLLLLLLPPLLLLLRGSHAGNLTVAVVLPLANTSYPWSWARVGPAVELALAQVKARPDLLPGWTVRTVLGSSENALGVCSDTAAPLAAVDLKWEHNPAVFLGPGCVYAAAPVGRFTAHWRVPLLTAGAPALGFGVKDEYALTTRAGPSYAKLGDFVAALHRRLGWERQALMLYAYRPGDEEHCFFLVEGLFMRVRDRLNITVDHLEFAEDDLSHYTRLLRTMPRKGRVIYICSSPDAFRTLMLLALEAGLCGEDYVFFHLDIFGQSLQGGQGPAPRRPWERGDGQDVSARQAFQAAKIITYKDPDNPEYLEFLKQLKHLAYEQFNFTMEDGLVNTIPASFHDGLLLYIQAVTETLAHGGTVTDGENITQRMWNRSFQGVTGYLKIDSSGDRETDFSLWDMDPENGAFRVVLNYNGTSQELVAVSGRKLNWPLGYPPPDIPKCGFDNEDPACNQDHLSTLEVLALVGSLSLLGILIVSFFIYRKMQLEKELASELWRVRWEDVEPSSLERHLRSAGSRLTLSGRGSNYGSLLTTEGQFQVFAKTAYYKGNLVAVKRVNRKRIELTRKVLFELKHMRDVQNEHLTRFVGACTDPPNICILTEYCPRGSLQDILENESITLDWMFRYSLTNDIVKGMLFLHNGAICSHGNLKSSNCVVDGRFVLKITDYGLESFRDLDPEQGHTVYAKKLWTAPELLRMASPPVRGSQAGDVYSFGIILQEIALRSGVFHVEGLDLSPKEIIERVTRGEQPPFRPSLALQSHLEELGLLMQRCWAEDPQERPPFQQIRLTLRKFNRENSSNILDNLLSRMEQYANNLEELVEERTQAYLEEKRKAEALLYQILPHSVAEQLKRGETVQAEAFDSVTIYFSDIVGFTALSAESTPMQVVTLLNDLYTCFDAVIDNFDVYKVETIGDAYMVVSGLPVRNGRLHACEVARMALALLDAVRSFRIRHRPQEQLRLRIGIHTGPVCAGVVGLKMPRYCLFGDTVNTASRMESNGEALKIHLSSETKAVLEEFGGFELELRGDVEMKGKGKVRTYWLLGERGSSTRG
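Compound pre-incubated 30 min at room temperature on GloSensor-loaded HEK293 cells stably carrying hNpr1 and the pGS-40F cGMP biosensor. Stimulation uses hNppA at 0.1 nM final; luminescence is taken at baseline and 20 min post-agonist.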
Npr1 antag conf – hNpr1 antagonism, confirmation assay; AID 1347044; Potency, µM (doses to about 57.6 µM), inactives show at the highest dose activity change, negative = inhibition, actives largely listed as inhibitors; 1,400 compounds, 76% hits; shares compounds with hNpr1 antagonist; HEK293 hNpr1 cGMP GloSensor luminescence, ANP-stimulated; calls by dose curve; further: nearly all actives have a fitted effect of over 70% in size
NPR2 antag – selectivity test of Npr1 antagonists against human Npr2. Potency, µM (top dose mostly 57.6 µM), for inactives: top-dose activity change, negative = inhibition, actives largely listed as inhibitors. 1,400 compounds, 67% hits. shares compounds with hNpr1 antagonist. HEK293 hNpr2 GloSensor cGMP luminescence, CNP-stimulated. AID 1347046; calls by dose curve; further: nearly all actives have a fitted effect of over 70% in size
FLuc inh counter – FLuc enzyme inhibition, Npr1 counter-screen; shares compounds with hNpr1 antagonist; purified FLuc enzyme, luminescence, Km substrate; Potency, µM (titrated, usually from 57.6 µM), without a hit: at the top dose activity change, negative = inhibition, hits mostly inhibitors; 1,400 compounds, 0.7% hits; further: series mostly up to about 58 µM; 0% is about no effect
GloSensor ctrl – counter-screen for Npr1 antagonists: GloSensor control cell line; HEK293 GloSensor cGMP, SNP-stimulated, luminescence; Potency, µM (top dose mostly 57.6 µM), for inactives: top-dose activity change, negative = inhibition, most hits filed as inhibitors; shares compounds with hNpr1 antagonist; 1,400 compounds, 69% hits; calls by dose curve; further: on the % scale 0 is the no-effect control and ±100 the full control effect; nearly all actives have a fitted effect of over 70% in size
* hit, by the source's call; i = inactive; u = inconclusive; x = no result given; [ ] = another dose, or the depositor's remark. The list is not random: actives were taken first. Their share in the collection is about 10%. Unless noted, the call rests on the fitted dose curve; in most records, active means well fitted curve in the direction sought with a large enough effect; inconclusive means small, poorly fitted or top-dose-only effect, or another doubt; inactive means no such curve, though single readings can be large; an effect the other way counts as inactive or inconclusive. Potency means the concentration at half of the fitted maximal effect.

SMILES	HEK293 tox	3T3 cytotox	FLuc inh	GPT2 inh	hNpr1 antagonist	Npr1 antag conf	NPR2 antag	FLuc inh counter	GloSensor ctrl
Cc1oc(C(O)c2ccccc2F)nc1C(=O)Nc1ccccc1C(N)=O (centres undefined)	u	u	i	-7.9%[88.5 µM]	25.1µM*	31.4µM*	35.3µM*	3.2%[86.2 µM]	35.3µM*
O=Cc1ccccc1-c1cccc(O)c1	u	u	x	-5.4%[88.5 µM]	x	u	49.9µM*	u	u
CCC1=C(C(=O)OC)C(c2ccccc2Cl)N2C(CC(=O)N(C)Cc3ccccc3)=CSC2=N1 (centres undefined)	u	u	i	i	u	u	u	1.0%	u
COC(=O)[C@H](Cc1ccc(OC)cc1)NC(=O)[C@H]1CN(C(=O)c2ccc(N(C)C)cc2)CCN1C(=O)C1CCCCC1	u	u	i	-0.9%	-0.1%	x	x	x	x
O=C(Nc1ccc(Oc2ccccc2)cc1)O[C@@H]1CO[C@H]2[C@@H]1OC[C@@H]2NCC1CCCCC1	u	u	i	-5.1%	u	21.7µM*	17.2µM*	-1.1%	21.7µM*
COc1cccc(CC2(CO)CCCN(c3nnnn3-c3ccccc3)C2)c1 (centres undefined)	u	u	i	-5.2%	-7.2%	x	x	x	x
COCCN1C(=O)c2ccccc2C(C(=O)Nc2cc(C)ccc2OC)C12CCCCC2 (centres undefined)	u	-15.6%	i	i	u	21.7µM*	12.2µM*	-2.8%	7.8%
O=C1COc2ccc(OCc3ccc(F)cc3)nc2CN1CCOc1ccccc1	u	u	i	-13.9%[88.5 µM]	31.6µM*	35.3µM*	35.3µM*	-2.5%[86.2 µM]	28µM*
COCc1nc(-c2ccc(OC3CCN(C(=O)c4nn(C)c5ccccc45)C3)cc2)no1 (centres undefined)	u	u	i	0.0%	11.2µM*	19.3µM*	19.3µM*	0.4%	19.3µM*
N#Cc1ccc(CN2CCC3(CC2)CC(=O)c2ccccc2O3)cc1	u	u	i	-13.9%[88.5 µM]	28.2µM*	31.4µM*	35.3µM*	1.6%[86.2 µM]	25µM*
COc1ccc(C(=O)NCCc2noc(-c3ccccc3)n2)cc1F	u	u	i	-24.5%	u	u	-16.9%	1.2%	6.8%
CC(=O)N1CCc2cc(S(=O)(=O)NCCCC(=O)N3CCC(CCOc4ccccc4)C3)ccc21 (centres undefined)	u	u	i	2.8%	5.62µM*	5.44µM*	6.11µM*	7.5%	4.85µM*
CN(C)C(=O)N1C2CCC1CN(c1ccc(C(F)(F)F)cc1)C2	u	u	x	-2.5%	x	24.1µM*	19.1µM*	0.7%	15.2µM*
O=C(Nc1cccc(F)c1)c1cnc(-c2ccc(F)cc2)nc1-c1ccncc1	44.7µM*	u	i	i	u	u	u	14.8%	u
CN(C)C(=O)c1cccnc1OC1CCN(C(=O)c2cccc(F)c2)C1 (centres undefined)	-5.2%	i	i	i	-0.9%	x	x	x	x
Cc1ccc(-c2cc3c(=O)n(CCNC(=O)c4ccc(F)c(F)c4)ccn3n2)c(C)c1	-22.4%	u	u	-32.4%	-23.2%	x	x	x	x
CC(C)(C)OCC1CN(Cc2cccc(F)c2)[S+](=O)([O-])c2cnccc2O1 (centres undefined)	u	-26.3%[46.1 µM]	x	u	x	x	x	x	x
CCN1CCN(c2ncnc3c2CN(C2CCC2)C(=O)CN3C)CC1	0.9%	-3.1%	i	-8.3%	3.8%	x	x	x	x
CC(=O)N1CC[C@]2(O)CCN(C(=O)CCCc3ccc(F)cc3)C[C@@H]2C1	0.9%	-6.2%	i	0.6%	0.0%	x	x	x	x
CN(C)CC1(COc2cccnc2)C[C@@H](O)[C@@H](O)C1 (some centres undefined)	-14.0%[172 µM]	-13.1%[138 µM]	i	1.1%[88.5 µM]	-2.4%[70.6 µM]	x	x	x	x
O=C(Nc1ccc(C(O)(C(F)(F)F)C(F)(F)F)cc1)c1ccc(C(F)(F)F)cc1	x	x	x	-18.8%	x	x	x	x	x
COc1ccccc1-c1ccnc(N[C@H]2CO[C@H]3[C@@H]2OC[C@@H]3NC(=O)Nc2cccc(C(F)(F)F)c2)n1	-2.6%	-26.1%	i	0.8%	1.0%	x	x	x	x
COc1ccc(N2CCN(C(=O)Nc3nc(C)ns3)CC2(C)C)cc1	10µM*	u	i	i	7.94µM*	12.2µM*	15.3µM*	2.8%	8.62µM*
CCCN1C(=O)Cc2cc(C(=O)NC(C)c3ccc(OCC)cc3)ccc21 (centres undefined)	u	u	i	u	u	u	u	2.0%	u
O=C(NCc1cc(F)ccc1F)c1csc(N2CCN(c3ccccc3F)CC2)n1	u	u	i	-8.0%	u	27.3µM*	u	1.5%	u
SMILES	HEK293 tox	3T3 cytotox	FLuc inh	GPT2 inh	hNpr1 antagonist	Npr1 antag conf	NPR2 antag	FLuc inh counter	GloSensor ctrl
O=C1NCc2ccccc2CC12CCCN2Cc1ccccc1Br (centres undefined)	-2.9%	-8.9%	x	u	x	x	x	x	x
Cc1ccc(CNC(=O)N2CCCCCCNC(=O)CC2)cc1	4.2%	-2.2%	i	i	11.7%	x	x	x	x
O=C1Cc2c(-c3cccc(CO)c3)n[nH]c2CN1c1ccccc1	-9.9%[172 µM]	u	i	-2.6%[88.5 µM]	7.7%[70.6 µM]	x	x	x	x
O=C(CNC(=O)c1cccc(-c2ccc(C(F)(F)F)cc2)c1)NCc1ccccc1	u	u	x	0.2%	x	x	x	x	x
COc1ccc(-c2cc(C[C@H]3CNCC[C@H]3CC(=O)NC(C)C)no2)cc1	-20.6%[172 µM]	-10.5%[174 µM]	i	-4.0%[88.5 µM]	-4.1%[70.6 µM]	x	x	x	x
CC1=C(C(=O)OC(C)C)C(c2ccccc2F)N2C(CC(=O)N3CCCC3)=CSC2=N1 (centres undefined)	-26.2%	-3.9%	i	i	u	u	u	0.9%	u
